# Assay results published in PMC12280212.
# Tests used:
# Actin, cytoplasmic 1 = Actin, cytoplasmic 1 (UniProt P60709); experiment: cross-linking mass spectrometry
# Histone H2B type 1-N = Histone H2B type 1-N (UniProt Q99877); experiment: cross-linking mass spectrometry
# Alpha-enolase = Alpha-enolase (UniProt P06733); experiment: cross-linking mass spectrometry
# [1] = biological target: Heat shock cognate 71 kDa protein (UniProt P11142); experiment: cross-linking mass spectrometry
# [2] = biological target: Heterogeneous nuclear ribonucleoprotein U (UniProt Q00839); experiment: cross-linking mass spectrometry
# [3] = biological target: Protein disulfide-isomerase A6 (UniProt Q15084); experiment: cross-link between two proteins; cross-linking mass spectrometry
# [4] = biological target: Voltage-gated monoatomic cation channel TMEM109 (UniProt Q9BVC6); experiment: as above
# CD44 antigen = CD44 antigen (UniProt P16070); experiment: cross-link between two proteins; affinity purification or IP with mass spectrometry; cross-linking mass spectrometry
# Chain of Protein disulfide-isomerase, P07237 (P07237 whole entry): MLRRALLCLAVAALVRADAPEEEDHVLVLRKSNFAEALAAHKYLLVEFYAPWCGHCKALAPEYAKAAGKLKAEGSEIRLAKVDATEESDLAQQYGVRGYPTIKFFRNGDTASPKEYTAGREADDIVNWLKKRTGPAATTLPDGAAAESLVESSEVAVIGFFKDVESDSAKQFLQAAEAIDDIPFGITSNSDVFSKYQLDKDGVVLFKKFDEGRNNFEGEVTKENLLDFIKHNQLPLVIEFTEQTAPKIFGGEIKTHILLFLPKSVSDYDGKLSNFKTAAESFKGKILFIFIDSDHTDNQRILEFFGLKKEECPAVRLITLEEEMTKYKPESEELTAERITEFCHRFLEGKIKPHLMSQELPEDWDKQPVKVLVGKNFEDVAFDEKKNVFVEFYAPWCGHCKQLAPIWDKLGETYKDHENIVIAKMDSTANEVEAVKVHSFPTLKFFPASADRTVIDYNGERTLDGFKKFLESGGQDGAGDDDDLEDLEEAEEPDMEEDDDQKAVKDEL
# Chain of Alpha-enolase (P06733 whole entry): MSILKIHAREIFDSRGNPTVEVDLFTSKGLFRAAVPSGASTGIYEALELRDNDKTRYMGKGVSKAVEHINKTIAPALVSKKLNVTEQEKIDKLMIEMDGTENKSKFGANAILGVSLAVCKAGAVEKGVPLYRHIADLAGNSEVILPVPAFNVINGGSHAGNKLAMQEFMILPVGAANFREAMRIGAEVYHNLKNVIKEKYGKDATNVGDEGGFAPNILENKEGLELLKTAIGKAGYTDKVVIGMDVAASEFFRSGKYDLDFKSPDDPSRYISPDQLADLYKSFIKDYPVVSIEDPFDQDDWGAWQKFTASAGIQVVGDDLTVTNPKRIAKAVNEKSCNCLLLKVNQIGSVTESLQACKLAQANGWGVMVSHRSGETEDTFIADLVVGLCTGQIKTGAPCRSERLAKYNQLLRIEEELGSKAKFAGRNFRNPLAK
# Chain of Protein disulfide-isomerase A6 (Q15084 whole entry): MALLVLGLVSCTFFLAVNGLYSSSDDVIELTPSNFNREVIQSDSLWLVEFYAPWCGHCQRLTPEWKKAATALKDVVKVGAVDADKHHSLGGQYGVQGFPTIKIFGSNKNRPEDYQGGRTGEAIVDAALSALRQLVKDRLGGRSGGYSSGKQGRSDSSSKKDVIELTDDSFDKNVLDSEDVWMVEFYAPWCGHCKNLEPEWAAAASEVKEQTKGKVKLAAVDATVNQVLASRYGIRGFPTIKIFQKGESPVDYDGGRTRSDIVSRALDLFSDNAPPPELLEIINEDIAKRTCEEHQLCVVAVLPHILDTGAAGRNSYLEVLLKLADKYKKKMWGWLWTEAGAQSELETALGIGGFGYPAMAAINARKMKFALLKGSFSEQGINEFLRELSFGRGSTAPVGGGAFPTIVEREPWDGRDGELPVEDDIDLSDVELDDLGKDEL
# Chain of Heterogeneous nuclear ribonucleoprotein U (Q00839 whole entry): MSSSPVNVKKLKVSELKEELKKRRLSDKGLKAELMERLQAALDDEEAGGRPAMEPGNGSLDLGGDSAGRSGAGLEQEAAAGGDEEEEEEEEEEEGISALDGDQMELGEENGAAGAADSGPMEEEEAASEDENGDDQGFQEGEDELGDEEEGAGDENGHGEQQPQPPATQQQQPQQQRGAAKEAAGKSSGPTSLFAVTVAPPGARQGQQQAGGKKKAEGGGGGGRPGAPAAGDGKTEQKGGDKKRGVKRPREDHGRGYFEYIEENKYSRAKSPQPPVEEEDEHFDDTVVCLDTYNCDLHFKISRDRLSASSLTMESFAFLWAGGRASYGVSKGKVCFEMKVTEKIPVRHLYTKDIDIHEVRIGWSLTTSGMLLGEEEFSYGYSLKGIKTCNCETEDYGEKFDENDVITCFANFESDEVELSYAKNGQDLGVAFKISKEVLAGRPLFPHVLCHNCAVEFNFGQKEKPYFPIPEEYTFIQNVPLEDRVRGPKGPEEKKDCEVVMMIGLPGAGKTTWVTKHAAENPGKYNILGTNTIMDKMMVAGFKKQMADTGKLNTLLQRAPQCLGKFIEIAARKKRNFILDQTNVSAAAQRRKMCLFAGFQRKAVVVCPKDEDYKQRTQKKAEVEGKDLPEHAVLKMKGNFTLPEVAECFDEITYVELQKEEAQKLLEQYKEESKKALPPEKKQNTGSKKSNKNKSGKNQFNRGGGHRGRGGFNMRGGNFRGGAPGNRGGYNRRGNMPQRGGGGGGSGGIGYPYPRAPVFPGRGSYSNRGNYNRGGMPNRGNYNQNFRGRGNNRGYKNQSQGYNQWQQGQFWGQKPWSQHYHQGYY
# Chain of Glyceraldehyde-3-phosphate dehydrogenase, P04406 (P04406 whole entry): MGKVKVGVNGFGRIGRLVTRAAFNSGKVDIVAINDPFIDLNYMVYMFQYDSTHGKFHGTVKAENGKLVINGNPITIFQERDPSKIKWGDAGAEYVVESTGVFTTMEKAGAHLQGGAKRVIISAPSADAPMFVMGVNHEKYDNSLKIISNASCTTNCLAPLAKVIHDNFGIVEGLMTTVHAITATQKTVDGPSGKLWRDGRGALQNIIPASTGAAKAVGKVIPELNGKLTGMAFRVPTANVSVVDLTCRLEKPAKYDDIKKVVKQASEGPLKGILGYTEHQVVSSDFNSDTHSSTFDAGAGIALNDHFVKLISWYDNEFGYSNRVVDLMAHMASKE
# Chain of Voltage-gated monoatomic cation channel TMEM109 (Q9BVC6 whole entry): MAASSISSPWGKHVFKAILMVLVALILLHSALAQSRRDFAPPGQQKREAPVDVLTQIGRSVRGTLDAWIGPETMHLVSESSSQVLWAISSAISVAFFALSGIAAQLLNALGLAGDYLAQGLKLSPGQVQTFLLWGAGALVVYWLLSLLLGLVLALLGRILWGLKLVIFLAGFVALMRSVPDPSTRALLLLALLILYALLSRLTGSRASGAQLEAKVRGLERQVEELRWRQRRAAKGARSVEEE
substance,measurement,setting,value
"High mobility group protein B1, P09429",listed as a hit,"Actin, cytoplasmic 1",yes
same,listed as a hit,Histone H2B type 1-N,yes
"Glyceraldehyde-3-phosphate dehydrogenase, P04406",listed as a hit,Alpha-enolase,yes
"Tubulin beta chain, P07437",listed as a hit,[1],yes
"Heterogeneous nuclear ribonucleoprotein A1, P09651",listed as a hit,[2],yes
"Protein disulfide-isomerase, P07237",listed as a hit,[3],yes
"Transmembrane protein 43, Q9BTV4",listed as a hit,[4],yes
"Annexin A6, P08133",listed as a hit,CD44 antigen,yes
